Drawing on PubChem BioAssay (NCATS), this text covers Potency and outcome for 4 compounds.

Assay [1] is described as follows: OV-KATE Cancer Cell Toxicity qHTS against the NCATS CANVASS Library (AID 1347345). Also: potency is read from the fitted curve at half-maximal effect. A digest of the protocol: (§1)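 Toxicity is measured over 72 h of compound exposure at 37 degrees C under 5% CO2. Each well holds 1000 cells, pre-incubated for 4 hours before dosing across an 11-point range. CellTiter-Glo luminescence gives viability.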
In general terms: In qHTS, concentration-response curves come from the screen itself.

The nature of assay [2]: HPAF-II Cancer Cell Toxicity qHTS against the NCATS CANVASS Library (AID 1347346). Also: nearly all actives have a fitted effect of over 55% in size. Also: potency is read from the fitted curve at half-maximal effect. The method, boiled down: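 Luminescence from CellTiter-Glo, added after 72 h compound exposure and a 15 min room-temperature incubation, served as the viability readout. HPAF-II cells (1000/well) received an 11-point concentration series.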
The nature of assay [3]: OV-SAHO Cancer Cell Toxicity qHTS against the NCATS CANVASS Library (AID 1347348). Also: nearly all actives have a fitted effect of over 55% in size. Also: potency is read from the fitted curve at half-maximal effect. The method, boiled down:
as §1

Assay [4] is described as follows: U-118MG Cancer Cell Toxicity qHTS against the NCATS CANVASS Library (AID 1347351). Also: potency is read from the fitted curve at half-maximal effect. The method, boiled down: as §1
Assay [5] can be described thus: HPAF-II 24hr Apoptosis Induction qHTS against the NCATS CANVASS Library (AID 1347356). A digest of the protocol: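 Luminescent caspase-3/7 signal (DEVD substrate, Caspase-Glo) served as read-out, taken 15 min after reagent addition to HPAF-II cells exposed 24 h to compounds.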
A short description of assay [6]: HPAF-II 12hr Apoptosis Induction qHTS against the NCATS CANVASS Library (AID 1347358). A digest of the protocol: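 500 HPAF-II cells/well; cmpds 11-pt; 12 hr, 37 degrees C/5% CO2; Caspase-Glo 3/7 added, 15 min RT dark; luminescence read. Doxorubicin titration as control.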
Assay [7] can be described thus: HPAF-II 18hr Apoptosis Induction qHTS against the NCATS CANVASS Library (AID 1347360). A digest of the protocol:
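Luminescent DEVD-substrate signal, proportional to caspase activity, is measured in HPAF-II cells after 18-hour treatment across a concentration series; doxorubicin serves as control.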

Assay [8] deals with Luciferin 4-monooxygenase (Photinus pyralis) (UniProt P08659). Nature of the assay: Firefly luciferase counterscreen qHTS: Assay Interference Panel against the NCATS CANVASS Library (AID 1347363). Also: series mostly up to about 57 µM. A digest of the protocol:
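Luminescence inhibition readout: compounds (11-point qHTS) sat 15 min at room temperature with substrate mix (0.013 mM luciferin and ATP), then firefly luciferase was added and signal read 5 min later.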
(In general: Counterscreens check selectivity or assay interference.)

A short description of assay [9]: qHTS for ATAD5 Agonist screened against the NCATS CANVASS Library (AID 1347367).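 Also: luciferase reporter driven by ATAD5 which rises upon DNA damage.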 A digest of the protocol: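 Genotoxicity was scored as increased ATAD5-luciferase luminescence in HEK293T after 16hr of exposure, with cell viability measured by fluorescence beforehand in the same well.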
Assay [10] is described as follows: MCF7 Cancer Cell Toxicity qHTS against the NCATS CANVASS Library (AID 1347369). Also: potency is read from the fitted curve at half-maximal effect. A digest of the protocol:
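This 72 hr qHTS scored MCF7 viability by CellTiterGlo luminescence, with 500 cells/well; bortezomib titration ran as control.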

Assay [11] in a line: qHTS for ATAD5 Antagonist screened against the NCATS CANVASS Library (AID 1347370). Also: nearly all actives have a fitted effect of over 65% in size. Also: potency is read from the fitted curve at half-maximal effect. The method, boiled down:
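HEK293T cells with stably integrated ATAD5-luciferase reporter, 2000/well, 5 h attachment; compounds plus 10 µM 5-fluorouridine, 16 h at 37 °C. Luciferase luminescence read, with CellTiter-Fluor viability read first.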

Assay [12] can be described thus: J3T Cancer Cell Toxicity qHTS against the NCATS CANVASS Library (AID 1347371). Also: potency is read from the fitted curve at half-maximal effect. The method, boiled down: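 Cells plated at 500 per well, compounds pin-transferred, plates incubated 72 hr at 37C, then CellTiterGlo added and luminescence read to measure ATP content.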
Assay [13] has as its target Nuclear receptor subfamily 1 group I member 3 (Homo sapiens) (UniProt Q14994). The assay is described as follows: qHTS for Constitutive Androstane Receptor (CAR) Agonist screened against the NCATS CANVASS Library (AID 1347373).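 Also: every well also contained 1.5 µM PK11195 alongside the test compound.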 A digest of the protocol:
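HepG2-hCAR-CYP2B6 cells, 2500/well, attached 4hr; cpd + PK11195 1.5uM final; 24hr 37C 5% CO2. CellTiter-Fluor viability read, then ONE-Glo luminescence for CAR activation.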

The nature of assay [14]: 10-beta competent E. coli microbial cell viability qHTS against the NCATS CANVASS Library (AID 1347376). Also: series mostly up to about 46 µM. The method, boiled down:
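E. coli 10-beta, 0.2 OD; cpds 11-pt; o/n 37C, 5% CO2; BacTiter-Glo 20 min RT; luminescence (ATP) = viable cells. Daunomycin ctrl.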

A short description of assay [15]: qHTS for H2AX Agonists against the NCATS CANVASS Library (AID 1347378).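 Also: phospho-H2AX S139 level in CHO-K1 lysates by TR-FRET emission ratio.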 Also: potency is read from the fitted curve at half-maximal effect. A digest of the protocol:
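Signal is the 665/620 nm emission ratio from europium cryptate and d2 antibody pair, rising with S139-phosphorylated H2AX. CHO-K1 cells saw test agents for 3 hr at 37C; detection ran 24 hr at room temperature.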

Assay [16] in a line: qHTS for Inflammasome Signaling Inhibitors: IL-1-beta AlphaLISA screen against the NCATS CANVASS Library (AID 1347379).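 Also: human THP-1 cells primed with LPS then triggered with ATP.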 A digest of the protocol:
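THP-1 cells pretreated 1 hr with compound (up to 57.5 uM final), then stimulated with LPS (250 ng/mL final) and ATP (1.25 mM final). Secreted IL-1B measured by AlphaLISA after 16 hr; glyburide as positive control.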

A short description of assay [17]: Viability qHTS for inhibitors of the SERCaMP assay screened against the NCATS CANVASS Library (AID 1347400). Also: nearly all actives have a fitted effect of over 70% in size. Also: potency is read from the fitted curve at half-maximal effect. The method, boiled down: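 SH-SY5Y SERCaMP MJH297 cells, 1000/well; 4 h settle, 37C/5% CO2; pin-transferred cpds; 48 h; CellTiter-Glo lum. Pos ctrl bortezomib 0.0001 - 4.6 uM.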
A short description of assay [18]: HEK293 24hr Apoptosis Induction qHTS against the NCATS CANVASS Library (AID 1347359). A digest of the protocol:
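Caspase-3/7 activation measured as luminescence from the DEVD-based Caspase-Glo reagent, 15 min at room temperature, following 24-hour compound treatment of HEK293 cells.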

Assay [19] in a line: Cytotoxicity qHTS for assessment of Hepg2 cells membrane integrity screened against the NCATS CANVASS Library (AID 1347387). A digest of the protocol:
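qHTS, 11-pt conc. series, 0.59 nM - 46 uM final; HepG2 2000 cells/well, overnight attachment; 5 hr compound exposure 37C/5% CO2; CytoTox-ONE, 10 min RT; fluorescence ex560/em590 = LDH from damaged membranes.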

The nature of assay [20]: Vero-766 cells viability qHTS against the NCATS CANVASS Library: Counterscreen for Zika virus inhibition assay (AID 1347394). Also: series mostly up to about 46 µM; nearly all actives have a fitted effect of over 60% in size. The method, boiled down: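 Counterscreen for toxicity: Vero 766 cells exposed 72 h to an 11-point compound series, viability by CellTiter-Glo.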

Results filed as inconclusive are left out. The source made the active and inactive calls. Calls follow the shape of the dose curve; as a rule, active = well fitted curve in the direction sought with a large enough effect; inconclusive = small, poorly fitted or top-dose-only effect, or another doubt; inactive = no such curve, though single readings can be large; an effect the other way counts as inactive or inconclusive.

Chain of Nuclear receptor subfamily 1 group I member 3 (Homo sapiens) (Q14994 whole entry, looked up): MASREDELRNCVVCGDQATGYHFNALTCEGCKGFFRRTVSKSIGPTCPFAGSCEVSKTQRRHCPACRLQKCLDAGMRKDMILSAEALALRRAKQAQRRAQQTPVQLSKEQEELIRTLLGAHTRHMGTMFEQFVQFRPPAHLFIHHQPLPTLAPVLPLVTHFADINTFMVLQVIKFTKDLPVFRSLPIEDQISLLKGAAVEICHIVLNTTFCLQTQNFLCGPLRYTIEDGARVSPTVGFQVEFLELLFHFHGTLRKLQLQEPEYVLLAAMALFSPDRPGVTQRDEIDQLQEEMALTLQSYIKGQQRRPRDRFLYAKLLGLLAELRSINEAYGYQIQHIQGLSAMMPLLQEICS
Chain of Luciferin 4-monooxygenase (Photinus pyralis) (P08659 whole entry, looked up): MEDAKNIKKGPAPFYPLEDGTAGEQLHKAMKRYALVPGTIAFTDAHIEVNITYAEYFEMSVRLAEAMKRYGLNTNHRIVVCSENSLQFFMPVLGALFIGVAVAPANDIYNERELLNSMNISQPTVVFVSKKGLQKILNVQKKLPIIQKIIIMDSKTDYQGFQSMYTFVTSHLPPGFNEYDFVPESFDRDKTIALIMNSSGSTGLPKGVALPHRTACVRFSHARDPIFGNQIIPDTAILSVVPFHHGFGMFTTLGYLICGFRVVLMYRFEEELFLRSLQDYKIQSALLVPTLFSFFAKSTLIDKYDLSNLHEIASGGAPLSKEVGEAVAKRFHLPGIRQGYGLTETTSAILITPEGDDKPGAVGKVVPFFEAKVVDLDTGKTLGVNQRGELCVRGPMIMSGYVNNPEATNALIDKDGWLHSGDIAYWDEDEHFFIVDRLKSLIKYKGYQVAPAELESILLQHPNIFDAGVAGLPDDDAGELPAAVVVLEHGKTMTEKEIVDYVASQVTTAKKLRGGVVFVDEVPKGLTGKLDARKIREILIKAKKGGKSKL

As for `CC1=CC2=C[C@H](C)C[C@@]23OC(=C(C)C3=O)CC(C)(C)/C=C/C1=O`, the Potency was 838 nM (active) in assay [1]; 668 nM (active) in [2]; 2110 nM (active) in assay [3]; 749 nM (active) in assay [4]; 1650 nM (active) in assay [10]; 933 nM (active) in assay [11]. The Potency in assay [12] was 935 nM (active); in assay [15] it was 1720 nM (active); in assay [16], 1090 nM (active); in [17], 1520 nM (active). Also, the compound was called inactive in assay [5], in assay [13] and in assay [14]. Besides, the Potency entry in assay [6], in assay [7], in assay [8] and in assay [9] was “inactive” throughout.
As for `O=Cc1ccc2n1C[C@@]1(C[C@H](O)[C@H](O)CO1)OC2`, the Potency entry in assay [1], in assay [2], in assay [4], in assay [6], in [18] and in assay [7] was “inactive” throughout. For the same compound, the Potency entry in assay [8], in assay [9], in assay [10], in assay [11], in assay [12] and in assay [15] was “inactive” throughout. The Potency entry in assay [16], in assay [20] and in assay [17] was “inactive” each time. For the same compound, the Potency in assay [3] was 13300 nM (active). The compound was classed as inactive in [5], in assay [13], in [14] and in assay [19].
On to `C=C1C[C@@]23C=CC(=O)[C@@](C)(CCCC(C)C(=O)O)[C@@H]2C[C@@H]1CC3` (some centres not stated), for which the Potency entry in [1], in assay [2], in assay [3], in assay [4], in [6] and in [18] was “inactive” throughout. In addition, the Potency entry in [7], in assay [8], in assay [9], in [10], in assay [11] and in [12] was “inactive” each time. The Potency entry in [15], in [16], in assay [20] and in assay [17] was “inactive” throughout. Also, the result in [5], in assay [13], in assay [14] and in [19] was inactive.
As to `Oc1ccc(/C=C2/c3cc(O)cc(O)c3C(c3ccc(O)cc3)[C@H]2c2cc(O)cc(O)c2)cc1` (some centres not stated), the Potency entry in [1], in assay [2], in assay [4], in [6], in assay [18] and in assay [7] was “inactive” in each case. Also, the Potency entry in assay [8], in assay [9], in assay [10], in assay [11], in assay [12] and in [15] was “inactive” in each case. Further, the Potency result in [16], in assay [20] and in assay [17] was “inactive” each time. Further, in [3], the Potency is 14900 nM (active). The outcome in [5], in assay [13], in assay [14] and in [19] was inactive.
